# Active and inactive are the calls of the source.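 Rule for the calls, unless noted: active = fluorescence slope higher than the sample average by over 3 SD (cut at about -0.22 in these data, passing the limit was not always enough); inactive = the rest.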
# Test system: not listed separately
# Experiment: inhibitors of E-selectin induction by TNFa, primary screen, imaging, HUVEC, immunofluorescence, MLSMR starter and 10KST1 sets (AID 487;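 active = visually confirmed hit in the image check and inhibition above 20%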;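 for inhibition: signal is fraction of cell area covered by stained E-selectin grains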;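 for nuclei count: 100% = median nuclei count of all wells on the same plate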)
# Conditions: HUVEC TNFalpha-induced E-selectin immunofluorescence imaging, at 2 µM; inhibition: stronger effect = higher value; nuclei count: measured here: cell number, toxicity
SMILES,inhibition,nuclei count [%]
Nc1nonc1N1CCCCC1,27.5% (inactive),104
CC1NC2(C(=O)N(Cc3ccccc3)c3ccccc32)C2C(=O)N(c3ccccc3)C(=O)C12 (stereo not given),-33.8% (inactive),109
CCNC(=O)C1CC(=O)N(Cc2ccc3c(c2)OCO3)C(=Nc2ccc(F)cc2)S1 (stereo not given),-83.7% (inactive),98
N/C(=N/O)c1nc(N2CCCC2)nc(N(c2ccccc2)c2ccccc2)n1,-300% (inactive),104
O=C(CC1Oc2ccc(Cl)cc2NC1=O)NC1CCCCCC1 (stereo not given),0.7% (inactive),100
O=C(CSc1n[nH]c(-c2ccco2)n1)Nc1sc2c(c1C(=O)Nc1ccccc1)CCCC2,-73.5% (inactive),91
Cc1nc2ccc(S(=O)(=O)NCC(=O)N3CCc4ccccc4C3)cc2s1,-4.9% (inactive),119
CN(C1CCCCC1)S(=O)(=O)c1ccc(S(=O)(=O)N2CCN(CCC#N)CC2)cc1,-53.2% (inactive),107
CCOC(=O)C(NC(=O)Nc1ccccc1)(OCC)C(F)(F)F (stereo not given),25% (inactive),89.1
Cc1ccc(NC(=O)CCC(=O)O)cc1F,-10.9% (inactive),115
Cc1cc(C)n(-c2cc(N3CCOCC3)ncn2)n1,-69.3% (inactive),125
CC1CCCC(C)N1C(=O)COC(=O)c1ccc[nH]c1=O (stereo not given),25.2% (inactive),113
COc1ccc(N(CC(=O)Nc2cc(C)ccc2C)S(=O)(=O)c2c(C)nn(C)c2C)cc1,-8.4% (inactive),101
Cc1ccc(-c2cc3nc4c(c(=O)n3[nH]2)CCCC4)cc1,-69.9% (inactive),119
CCSc1oc(-c2cccs2)nc1S(=O)(=O)c1ccccc1,-16.9% (inactive),104
CNC(=O)c1nnn(Cc2ccccc2)c1NC(C)=O,-73.3% (inactive),92.3
O=C(CSc1nnc2ccccn12)NCCN1C(=O)CSC1=O,-218% (inactive),130
CC(=O)Nc1cccc(NC(=O)c2ccco2)c1,-72.9% (inactive),131
O=C(CSc1nc2ccsc2c(=O)n1NC(=O)c1ccccc1)Nc1nccs1,-134% (inactive),101
O=S(=O)(c1ccccc1)N1CCN(S(=O)(=O)c2ccccc2)C1,-60.7% (inactive),96.4

SMILES,inhibition,nuclei count [%]
CN(C)S(=O)(=O)c1cccc(C(=O)Nc2cccnc2)c1,-79.6% (inactive),128
COc1ccc(Cn2nnnc2CN2CCOCC2)cc1,1% (inactive),97.7
Cc1cc(NS(=O)(=O)c2ccccc2)no1,-72.8% (inactive),122
O=C(/C=N/O)NCc1ccncc1,28.2% (inactive),88
Cc1cc(C(=O)NCc2ccc(S(N)(=O)=O)cc2)cs1,9.5% (inactive),91.3
CCn1cc(C(=O)N2CCOCC2)c(=O)c2cc(S(=O)(=O)N(C)C3CCCCC3)ccc21,-29.5% (inactive),87.7
CCc1nnc(NC(=O)NCN2C(=O)C3C4C=CC(C4)C3C2=O)s1 (stereo not given),-28.4% (inactive),96.4
CC(=O)c1cc(Cl)ccc1OC(=O)c1ccco1,-48.1% (inactive),124
CCOC(=O)CSc1nc2sc(C)c(C)c2c(=O)n1C,8.8% (inactive),113
O=C(c1ccco1)N1CCN(CCCCN2C(=O)c3ccccc3C2=O)CC1,5.7% (inactive),95.4
CS(=O)(=O)N(CC(=O)NCc1ccncc1)Cc1ccc(Cl)cc1,-83.3% (inactive),121
CC1CCc2c(sc(N)c2C(N)=O)C1 (stereo not given),16.5% (inactive),98.4
Cc1cc2ccccn2c1C(=O)c1ccncc1,-1.7% (inactive),111
Cc1nnc(SCC(=O)NCCN2C(=O)CSC2=O)s1,-195% (inactive),125
CCOC(=O)c1cccc(NC(=O)CNS(=O)(=O)c2cccs2)c1,-7.8% (inactive),134
COc1ccc(NC(=O)CS(=O)CC(=O)Nc2cc(Cl)ccc2OC)cc1 (stereo not given),-34.6% (inactive),96
O=C(NCCc1c[nH]c2ccccc12)c1cnc2n(c1=O)CCS2,-35.9% (inactive),90.6
COc1ccc2c(c1)cc(C(=O)O)n2C,-10.3% (inactive),128
COc1cc2c(cc1OC)CN(CC(=O)Nc1cccc(C)c1)CC2,-74.2% (inactive),102
COc1ccc(-n2c(=O)[nH]cc(C(=O)Nc3ccc(NC(C)=O)cc3)c2=O)cc1,30.3% (inactive),85.4

# Target: Voltage-gated potassium channel subunit beta-2 (Rattus norvegicus) (UniProt P62483)
# Experiment: KvBeta enzyme negative modulators, primary screen, biochemical, NADPH fluorescence (AID 622);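 note: slope of raw intensity against log time taken from 70 to 1610 s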
# Conditions: recombinant KvBeta, 4-cyanobenzaldehyde reduction, at 10 µM, stronger effect = higher value
# Chain of Voltage-gated potassium channel subunit beta-2 (Rattus norvegicus) (P62483 whole entry, looked up): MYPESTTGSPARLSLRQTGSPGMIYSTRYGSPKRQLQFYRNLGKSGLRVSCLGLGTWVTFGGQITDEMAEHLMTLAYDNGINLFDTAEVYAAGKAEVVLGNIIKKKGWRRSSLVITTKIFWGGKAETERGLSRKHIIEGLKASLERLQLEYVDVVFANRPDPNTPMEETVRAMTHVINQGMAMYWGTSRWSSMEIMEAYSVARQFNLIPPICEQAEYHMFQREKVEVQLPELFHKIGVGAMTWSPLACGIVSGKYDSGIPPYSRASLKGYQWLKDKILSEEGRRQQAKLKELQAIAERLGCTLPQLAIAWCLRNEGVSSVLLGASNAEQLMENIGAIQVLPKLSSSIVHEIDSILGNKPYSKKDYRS
row,SMILES,fluorescence slope
1,Nc1nonc1N1CCCCC1,-0.474 (inactive)
2,CC1NC2(C(=O)N(Cc3ccccc3)c3ccccc32)C2C(=O)N(c3ccccc3)C(=O)C12 (stereo not given),-0.567 (inactive)
3,CCNC(=O)C1CC(=O)N(Cc2ccc3c(c2)OCO3)C(=Nc2ccc(F)cc2)S1 (stereo not given),-0.471 (inactive)
4,N/C(=N/O)c1nc(N2CCCC2)nc(N(c2ccccc2)c2ccccc2)n1,-0.593 (inactive)
5,O=C(CC1Oc2ccc(Cl)cc2NC1=O)NC1CCCCCC1 (stereo not given),-0.544 (inactive)
6,O=C(CSc1n[nH]c(-c2ccco2)n1)Nc1sc2c(c1C(=O)Nc1ccccc1)CCCC2,-0.447 (inactive)
7,Cc1nc2ccc(S(=O)(=O)NCC(=O)N3CCc4ccccc4C3)cc2s1,-0.563 (inactive)
8,CN(C1CCCCC1)S(=O)(=O)c1ccc(S(=O)(=O)N2CCN(CCC#N)CC2)cc1,-0.527 (inactive)
9,CCOC(=O)C(NC(=O)Nc1ccccc1)(OCC)C(F)(F)F (stereo not given),-0.639 (inactive)
10,Cc1ccc(NC(=O)CCC(=O)O)cc1F,-0.508 (inactive)
11,Cc1cc(C)n(-c2cc(N3CCOCC3)ncn2)n1,-0.436 (inactive)
12,CC1CCCC(C)N1C(=O)COC(=O)c1ccc[nH]c1=O (stereo not given),-0.326 (inactive)
13,COc1ccc(N(CC(=O)Nc2cc(C)ccc2C)S(=O)(=O)c2c(C)nn(C)c2C)cc1,-0.603 (inactive)
14,Cc1ccc(-c2cc3nc4c(c(=O)n3[nH]2)CCCC4)cc1,-0.454 (inactive)
15,CCSc1oc(-c2cccs2)nc1S(=O)(=O)c1ccccc1,-0.56 (inactive)
16,CNC(=O)c1nnn(Cc2ccccc2)c1NC(C)=O,-0.601 (inactive)
17,O=C(CSc1nnc2ccccn12)NCCN1C(=O)CSC1=O,-0.608 (inactive)
18,CC(=O)Nc1cccc(NC(=O)c2ccco2)c1,-0.391 (inactive)
19,O=C(CSc1nc2ccsc2c(=O)n1NC(=O)c1ccccc1)Nc1nccs1,-0.342 (inactive)
20,O=S(=O)(c1ccccc1)N1CCN(S(=O)(=O)c2ccccc2)C1,-0.337 (inactive)

row,SMILES,fluorescence slope
1,CN(C)S(=O)(=O)c1cccc(C(=O)Nc2cccnc2)c1,-0.407 (inactive)
2,COc1ccc(Cn2nnnc2CN2CCOCC2)cc1,-0.441 (inactive)
3,Cc1cc(NS(=O)(=O)c2ccccc2)no1,-0.56 (inactive)
4,O=C(/C=N/O)NCc1ccncc1,-0.606 (inactive)
5,Cc1cc(C(=O)NCc2ccc(S(N)(=O)=O)cc2)cs1,-0.63 (inactive)
6,CCn1cc(C(=O)N2CCOCC2)c(=O)c2cc(S(=O)(=O)N(C)C3CCCCC3)ccc21,-0.581 (inactive)
7,CCc1nnc(NC(=O)NCN2C(=O)C3C4C=CC(C4)C3C2=O)s1 (stereo not given),-0.458 (inactive)
8,CC(=O)c1cc(Cl)ccc1OC(=O)c1ccco1,-0.475 (inactive)
9,CCOC(=O)CSc1nc2sc(C)c(C)c2c(=O)n1C,-0.36 (inactive)
10,O=C(c1ccco1)N1CCN(CCCCN2C(=O)c3ccccc3C2=O)CC1,-0.593 (inactive)
11,CS(=O)(=O)N(CC(=O)NCc1ccncc1)Cc1ccc(Cl)cc1,-0.471 (inactive)
12,CC1CCc2c(sc(N)c2C(N)=O)C1 (stereo not given),-0.371 (inactive)
13,Cc1cc2ccccn2c1C(=O)c1ccncc1,-0.62 (inactive)
14,Cc1nnc(SCC(=O)NCCN2C(=O)CSC2=O)s1,-0.606 (inactive)
15,CCOC(=O)c1cccc(NC(=O)CNS(=O)(=O)c2cccs2)c1,-0.518 (inactive)
16,COc1ccc(NC(=O)CS(=O)CC(=O)Nc2cc(Cl)ccc2OC)cc1 (stereo not given),-0.362 (inactive)
17,O=C(NCCc1c[nH]c2ccccc12)c1cnc2n(c1=O)CCS2,-0.547 (inactive)
18,COc1ccc2c(c1)cc(C(=O)O)n2C,-0.393 (inactive)
19,COc1cc2c(cc1OC)CN(CC(=O)Nc1cccc(C)c1)CC2,-0.495 (inactive)
20,COc1ccc(-n2c(=O)[nH]cc(C(=O)Nc3ccc(NC(C)=O)cc3)c2=O)cc1,-0.629 (inactive)
